Source: PubChem BioAssay (NCI)
This is part of a sample that, as a whole, favours compounds with a hit. Of some 83,000 tested, about 20% had one in any assay.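 96-well plates, one dose, 48 hours. Percent growth reported; active if below 10.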 A number with no mark means an inactive call. Calls of active or inactive are those of the source.

What was measured:
Assay in all cases: NCI-60 one-dose screen, 48 h (100 = growth as untreated, 0 = no growth, -100 = all killed)
Details in all cases: 10 µM unless noted
NCI-H23 lung = tested on: NCI-H23 lung
NCI-H226 lung = tested on: NCI-H226 lung
NCI-H322M lung = tested on: NCI-H322M lung
HOP-62 NSCLC = tested on: HOP-62 NSCLC
NCI-H460 lung = tested on: NCI-H460 lung
HOP-92 NSCLC = tested on: HOP-92 NSCLC
NCI-H522 lung = tested on: NCI-H522 lung
A549/ATCC NSCLC = tested on: A549/ATCC NSCLC
786-0 renal = tested on: 786-0 renal
COLO 205 colon = tested on: COLO 205 colon

SMILES | growth (NCI-H23 lung) | growth (NCI-H226 lung) | growth (NCI-H322M lung) | growth (HOP-62 NSCLC) [%] | growth (NCI-H460 lung) | growth (HOP-92 NSCLC) | growth (NCI-H522 lung) | growth (A549/ATCC NSCLC) | growth (786-0 renal) | growth (COLO 205 colon)
OCCNCCNC(Cc1ccc(Cl)cc1)c1ccccc1 (stereo not drawn) | 96.2% | 98.1% | 93.1% | 72.2 | 107% | 38.4% | 64.1% | 88.1% | 57.5% | 70%
C=C1C(=O)O[C@H]2[C@H]1CC/C(COC(=O)c1ccc(C(=O)O)s1)=C\CC[C@@]1(C)O[C@@H]21 | 57.4% | 41.9% | 68.2% |  | 30.6% | 1.03% (active) | -79.8% (active) | 80.3% | 41.6% | -0.755% (active)
O=C(O)[C@@H](Cc1ccc2ccccc2c1)NC(=O)n1c2ccccc2c2ccccc21 | 34.8% | 85.9% | 49% | 31.3 | 9.11% (active) | 39.5% | -7.97% (active) | 44.3% | 27.7% | -35.2% (active)
CCOC(=O)C(=CNc1cnc(Nc2ccc(N3CCOCC3)cc2)nc1Oc1ccc(OC)cc1)C(=O)OCC | 68.4% | 70.3% | 39.7% |  | 2.03% (active) | 30.3% | 76.3% | 22.2% | 30.8% | 65.9%
CN1C(=O)/C(=C/c2ccc(C(=O)Nc3ncc(Cc4cccc(Cl)c4)s3)cc2)SC1=S | 59.5% | 64.5% | 76.2% |  | 20.3% | 71.9% | 57.5% | 56% | 63.4% | 57.8%
N#Cc1ccc(O)c(C2=NCC(Cc3ccccc3)O2)c1 (stereo not drawn) | 54.5% | 65.9% | 59.9% |  | 23.5% | 65% | -17.5% (active) | 35.8% | 38.7% | 60.7%
N#Cc1c(-c2ccccc2)nc(SCc2nnc(-c3ccc(Cl)cc3)o2)[nH]c1=O | 105% | 97.2% | 104% |  | 105% | 78.8% | 71.2% | 78.2% | 89.2% | 89.3%
O=C1Nc2ccccc2C1(c1c[nH]c2ccccc12)c1c[nH]c2ccccc12 | -13.5% (active) | 8.63% (active) | -15.6% (active) |  | 70.6% | -6.64% (active) | 21.6% | 58.7% | 83.7% | -27.7% (active)
COC(=O)c1c2c(n3ccccc13)C(=O)c1ccccc1C2=O | 44.9% | 73.8% | 23.5% |  | 1.15% (active) | 77.8% | 54.4% | -49.1% (active) | 71.5% | 28.1%
CO[C@H]1CC(=O)n2c3ccccc3c3c4c(c5c6ccccc6n1c5c32)C(=O)NC4=O | 63.3% | 52.1% | 63.5% |  | 29.1% | 86.1% | 58.9% | 57% | 97.4% | 42%
CC1(C)CC[C@]2(C(=O)N[C@H](CO)Cc3ccccc3)CC[C@]3(C)C(=CC[C@@H]4[C@@]5(C)CCCNC(C)(C)[C@@H]5CC[C@]43C)[C@@H]2C1 | 104% | 91.1% | 95.3% |  | 78.3% | 26.4% | 96.8% | 89.8% | 65.5% | 77.8%
C=C(C)[C@@H]1CC[C@]2(COC(C)=O)CC[C@]3(C)[C@H](CC[C@@H]4[C@@]5(C)CCCN(C(C)=O)C(C)(C)[C@@H]5CC[C@]43C)[C@@H]12 | 89.2% | 45.2% | 61.3% | 82.6 | 0.0182% (active) | 69.3% | 59.6% | 33.8% | 8.13% (active) | -76.5% (active)
CCN1C(=O)N(CC)C2C1NN=c1s/c(=C\c3cnc(C)n3C)c(=O)n12 (stereo not drawn) | 38.1% | 53.3% | 29.6% |  | 4.44% (active) | 43% | -14.4% (active) | 15.8% | 28.4% | 14.5%
CCN1CCN(CC(=O)Nc2ccc(-c3cn4c(n3)sc3cc(Oc5ccnc(C(=O)NC)c5)ccc34)cc2)CC1 | 97.1% | 105% | 75.9% | 66.1 | 48.7% | 54.6% | 83.7% | 78.2% | 75.3% | 51.8%
CNC1=CC(=O)c2c(C(=O)OC)c(C)[n+]([O-])c(C)c2C1=O | 40% | 82.1% | 71.9% |  | 28.2% | 106% | 23.3% | 55.3% | 97.9% | 8.07% (active)
C[C@]1(O)CC(=O)[C@]2(O)C3=C(C=C[C@]2(O)C1)C(=O)c1c(O)cccc1C3=O | -6.78% (active) | 89.3% | 86.1% |  | 74.9% | -12.2% (active) | -59.5% (active) | 103% | 9.83% (active) | -81.3% (active)
C=C1C(=O)O[C@H]2[C@H]1CC/C(COC(=O)/C=C\C(=O)NCc1ccc(Cn3c(=O)sn(CCCCC)c3=O)cc1)=C\CC[C@@]1(C)O[C@@H]21 | 87.4% | 104% | 101% |  | 97.8% | 89.7% | -7.84% (active) | 97.5% | 62.8% | 19.3%
CCOC(=O)C1=C(C)/C(=C\c2[nH]c(C)c(C(=O)OCC)c2C)N=C1C | 80.2% | 94.3% | 93.5% |  | 102% | 103% | 75.4% | 86.7% | 98.9% | 85.2%
COc1ccc2nc(Cl)c(/C=C3\CC(c4ccccc4)=NN(c4ccccc4)C3=O)cc2c1 | 78.8% | 55.6% | 74.6% |  | 67.8% | -20.3% (active) | 65.6% | 65.2% | -4.27% (active) | 99.3%
COc1cc2c(c(OC)c1OC)C(=O)CC(c1cccc(NC(=O)c3ccc(C#N)cc3)c1)O2 (stereo not drawn) | 70.6% | 68.3% | 91.4% |  | 85.6% | 67.6% | 46.6% | 77.4% | 91.9% | 90.6%
N=C(N)c1ccc(-c2ccc(-c3ccccc3)s2)cc1 | 85.5% | 103% | 49.2% | 74.6 | -16.6% (active) | 73.2% | -26.5% (active) | 60.1% | 78.8% | -42.9% (active)
COc1ccc(C#Cc2ccc(=O)oc2-c2cc(OC)c(OC)c(OC)c2)cc1O | 45.7% | 71.3% | 49.7% |  | 15.3% | 48.4% | 20.6% | 42.6% | 54.3% | 69.4%
O=S(=O)(Nc1cc(Sc2cccc3cccnc23)c(O)c2ccccc12)c1ccccc1 | 28.8% | 46.3% | 28.3% |  | 3.5% (active) | 33.1% | -37.3% (active) | 15.7% | 36.6% | -47.6% (active)
COc1ccc(Oc2nc(Nc3ccc(N4CCOCC4)cc3)ncc2NC(=O)Nc2cc(OC)cc(OC)c2)cc1 | 33.2% | 32.7% | 23.3% |  | -36.5% (active) | -11.5% (active) | 4.69% (active) | 2.22% (active) | 22.5% | -54.8% (active)
Cc1ccc(-c2csc(NC(=O)c3ccccc3CN3C(=O)c4ccccc4C3=O)n2)cc1 | 93.3% | 92% | 95.1% |  | 109% | 89.6% | 82.1% | 86.4% | 95.8% | 103%
Cc1ccc(S(=O)(=O)Oc2ccc3sc4cccc(NCCN(C)C)c4c(=O)c3c2)cc1 | -93.5% (active) | -71.9% (active) | -88.1% (active) |  | -92.7% (active) | -77.4% (active) | -81.7% (active) | -74.1% (active) | -85.7% (active) | -83.8% (active)
O=C1/C(=C/c2ccc(F)cc2)CN(C(=O)C(Cl)Cl)C/C1=C\c1ccc(F)cc1 | -48.1% (active) | 0.691% (active) | -63% (active) |  | -78% (active) | -48% (active) | -58.1% (active) | -31.8% (active) | -56.2% (active) | -70.2% (active)
